# Out of some 53,000 sequences screened, about 3,700 (7%) were called active. Only a selection was taken, and actives are over-represented in it overall. Unmarked numbers belong to inactive results.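 The calls were made as follows: active = gene knockdowns whose robust z-score for IL-1 alpha signal is at least 2 or at most -2, so actives lie on both sides; inactive = the rest.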
# Experiment: Components of the Cytosolic LPS Sensing Pathway: Gene Identification via Genome-wide siRNA Screen;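 also: robust z of the log signal after scaling to non-targeting control siRNA wells of the plate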
# Conditions: RAW264.7 macrophages, IL-1a HTRF, actives lie on both sides, screened at 100 nM (by protocol), cells primed 5 h with Pam3CSK4 first
# Method in brief: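 RAW264.7; siRNA 100 nM final, RNAiMAX, 48h 37 degrees C; Pam3CSK4 5 h; LipidA + TransIT-TKO 24 h; IL-1a HTRF; CellTiter-Glo viability; robust z vs negative-control median.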
row,Sequence,z-score
1,GGGAAAUUGUGUAGCAGCUTT against Slc25a29,-2.76 (active)
2,CCAUUAUUCUAGUGUCCUATT against Olfr1368,-0.753
3,CCAGAUGUUGGAUAAAACGTT against Fbxw10,-0.333
4,GGACAAGGCCCUCAUGAUUTT against Nek8,-0.468
5,GGUGUUGAGUGCACUACUGTT against Nckap5l,-2.2 (active)
6,GUCACUGUGAUGGGAAAUUTT against Olfr895,-0.847
7,GCCGAUGUCAGUGGUUAAATT against Bmx,0.198
8,GGUUGCAUCACAGCGUAUATT against Phlpp1,0.759
9,GCCUGAAGAGAGUCUUAUCTT against Bnip5,1.09
10,CGUUUCUCAGCAAACUUACTT against Il17a,0.669
11,GGGUAGUCACUCAAUAAAUTT against Pear1,-0.54
12,GUUUCUUCCAAACUCCAUCTT against Olfr487,0.622
13,GGACAUGACUCUAAAAAAATT against Slc44a3,4.43 (active)
14,GGCUGUUAUACACUAUCUGTT against Tirap,-2.71 (active)
15,GGGAUUGCAUGGUUAAACUTT against Nfam1,-0.901
16,GGUCUUCAGCCCAAGAAAUTT against Dsg2,0.127
17,GGAGACUUAGAAAAAGACUTT against Olfr1426,1.17
18,GGCUGAGAUCUAGCUUACATT against H3c15,-3.21 (active)
19,CCAAAGAGCGCAUGGCUCATT against Epn2,-0.782
20,GGAGUUGACCACACUGCUUTT against Smtn,-1.09
21,CCAGAAACACUAGUAAAGGTT against Dppa3,-0.0972
22,GGAGAAGCUCAUCUCUCUGTT against Rfx2,-1.35

row,Sequence,z-score
1,GGCUCACUCAUUUGUCAGATT against Soat1,0.0924
2,GGCCUCAAUGCAGUAUCAATT against Shisal2b,0.773
3,GCUGGCUAUACUUUACAACTT against Prkg1,2.11 (active)
4,GGAUUGCAUCUUCCUCGAATT against Olfr816,-2.27 (active)
5,CCACCUCAAGUCAAAGACUTT against Cggbp1,-0.445
6,GGAAGUCUACAAGUGGCCATT against Nr1d1,-0.467
7,GGCAACUGUUUCUGCUCCGTT against Ap4e1,-0.746
8,GGAACCAGAGGACAAAGACTT against Ccdc96,-2.43 (active)
9,GCUGUUUAUCUAGCUGUUATT against Mmp8,0.782
10,GGUCUGUGGAUUUAAACUUTT against Sestd1,0.931
11,GGUUCUAGAUGCUAAUAAGTT against Ciao3,-0.381
12,CCGGUUGUUUUGAGUGUUGTT against Rad9b,1.09
13,GGUUGAACUCAAAGUAAAGTT against Preb,-1.18
14,GGUGCUCAUGCAGGUCCAUTT against Slc25a25,-0.356
15,GGCUAAAGACCAGUAUUUGTT against Cdh7,2.47 (active)
16,GCGAUGUGGACAGAAGUACTT against Cyba,1.01
17,GGUGCUCCACAACACCUAUTT against 2510039O18Rik,2.05 (active)
18,GGAACAAGGCUUUUUCCACTT against Olfr481,0.566
19,CCUGAUGUUAUUCCUUUUATT against Klhl20,-0.524
20,GGCUCUGGUCCAAGAAAUGTT against C4b,-0.176
21,GGAACUCCUCAAACGAAGGTT against Bmp3,0.553
22,GGUAAUGGAAAUGAACAAATT against Zfp353-ps,0.381

row,Sequence,z-score
1,GGCCAUCGCACUUAAACUUTT against 1700123K08Rik,-0.578
2,CCACCAUUUAUAUUUGGUUTT against Slc35g1,-0.298
3,CCUUGGACUAUGGCAAAAATT against Neurod6,0.418
4,GGAAGACUCACGGCUCAAATT against Ccdc124,-1.48
5,GCAGAUCCGAAUCAAUGAGTT against Twf2,0.504
6,GGAUCAUCCAAGUGUUCCGTT against Olfr555,1.51
7,GGUGGAGAGAAAGAGAAAATT against Mcm8,0.767
8,CGUGAAGAUUCUUAAGGCGTT against Ppil1,0.716
9,GGACAACGUAGCCUUCGUUTT against Ncln,-0.562
10,CCUCUAUUCUCCGUCUAUGTT against Fars2,2.45 (active)
11,GGAAGACUAGGAGAGACGGTT against Pqlc3,-0.739
12,GGUUACAGAAGAAUUAGAATT against Ift57,9.9e-05
13,CCCAACAAUGCUGCACAUGTT against H1f8,0.157
14,GAAAUCAGAAGAAAUGAAGTT against Phgr1,-0.451
15,GGUUAUUUCCCUGUUUUCATT against Olfr532,1.5
16,GCUUGUUUACAUCGGACUUTT against Samt2,0.9
17,GGAACAAAGACAUGUAUCATT against Zgpat,-0.931
18,GGACCUUUUUUGUUCAAAATT against Rasd1,0.157
19,GGGAAUUUACCAAGUACCCTT against Nedd9,1.53
20,CCCAAUGUUUCUAAUCAUGTT against Arhgap12,0.306
21,CCCUGCUGUCGUUUUGACUTT against Senp3,-0.122
22,GAUGAAGAAGAGCAGGCUCTT against Gm5168,1.18

row,Sequence,z-score
1,GGAUCUGAUCCAGACUUCUTT against Ndrg1,2.05 (active)
2,GCAGACAGCUUCUCACUAUTT against Tmem114,-0.431
3,GGUACACUACAUGACUCAUTT against Sall4,2.35 (active)
4,GGAUUUCUUCCAGAAGAUGTT against Grhpr,-1.54
5,GCUGGGCUACAAUACAUAUTT against Fgf3,-0.0573
6,CGAGUUUGUAAUGAUGCUATT against Cabp4,2.51 (active)
7,CCAGCUUCAUGCGUUUAAATT against Stx16,1.4
8,GCGAAUCUCCUCCUAGUGATT against Arhgap28,-0.0218
9,UGGCAAAAAGGUGAUAACUTT against Hbb-b2,0.86
10,GCUGGAGUGUCAGUCAUAUTT against Reg4,3.35 (active)
11,GCUUGACUUUGAAAGUCCATT against Gm11733,-1.54
12,CCGAGCAGGAUUGCAUAUATT against Cspg5,1.41
13,GGUUUAAUGUUAUAUACGGTT against Olfr606,2.43 (active)
14,GCUACAGGAUUUAUACAUGTT against Dhx29,0.865
15,GGUUCAGAUGGGAAAAAGGTT against Khdrbs2,-2.41 (active)
16,CGCAGUCCUUGACAUUAAATT against Rab3a,0.0328
17,UACUCGUAUUCUUAAUUGCTT against Acsl1,-0.272
18,GGUCAUCCGAGAUUUCACCTT against Elavl3,-0.944
19,GGAAGGAAAUGUGUGAAAUTT against 4930555G01Rik,-0.194
20,GCCUUUUAUACAUGUUUGATT against B130024G19Rik,-1.55
21,GGAACACUGGAAGAAAGAUTT against Arhgap35,-1.21
22,GGGACCAGAACAAAGUGGUTT against Olfr487,0.474

row,Sequence,z-score
1,GGAUCCUGGAUAAUCUGGGTT against Plscr1,-1.35
2,GGAAAGGAACUAGCAACGATT against Art3,-0.642
3,GCAGACAUUGCACAAACCCTT against Ankrd10,0.355
4,GGUCCUGUUAAACUGAAAGTT against Fkbp1a,-1.45
5,GGAGGGAUCUAAGGAACAGTT against Fgf8,0.263
6,GGCCUGGAUGAAUGAAAAGTT against Gins4,0.665
7,GCACUUACUCAUUAAUCACTT against Rnf20,-2.56 (active)
8,GGCGGAAAUCAAAGGAGGATT against Dnmt1,0.791
9,GGCCCAAGAUUUCAAUUAGTT against 9130230L23Rik,-0.0833
10,GGUAGAAUACCUUCAGAUUTT against Ercc4,2.81 (active)
11,GGCUAUUUUGGCUUGUAAATT against Jam2,-0.504
12,GGCAUCUUAUGGCCUAAAATT against Rnf31,-1.08
13,GGGCUGUUCUACUUAGUUATT against N6amt1,0.573
14,UCACAACUGUCUGUUCUCATT against Klk1b3,-1.19
15,CCAUCAGGACUCGUGAAUGTT against Fign,-2.09 (active)
16,GGAGGAUGGUGCCAACAUUTT against Psmc3,-2.02 (active)
17,GGAAAAGCUGGAGGAAGACTT against Tef,0.525
18,GGCAGAAUGGGAAAUGUAUTT against Htr7,-0.841
19,GGUCCUGAUGUUGAAGGCATT against Rinl,0.647
20,GGAGUUCAAUCCAACAAAATT against Atxn2l,-1.4
